PubChem BioAssay
The source made the active and inactive calls.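 Rule for the calls, unless noted: active = inhibition at or above 50% at 10 µM; inactive = inhibition below 50%.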

Key:
[1] = inhibitors of TNFa-induced NFkB p65 translocation, primary screen, imaging, HUVEC, MLSMR starter and 10KST1 sets (AID 438;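 active = inhibition above 20% together with a positive visual image hit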;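 note: compound added about 3h40 before a 20 min TNFalpha stimulation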;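 for inhibition: signal is the nuclear over cytoplasmic p65 intensity ratio per well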); settings: HUVEC TNFa-induced p65 nuclear translocation; cell count: measured here: nuclei count (cytotoxicity indicator), at 2.08 µM; inhibition: at 2 µM, stronger effect = higher value, 0% TNFa-plus-vehicle, 100% no-TNFa wells
[2] = inhibitors of mutant huntingtin aggregation, primary screen, imaging, exon1htt(103Q)mCFP cells, high-content imaging (AID 483;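 active = visual image review flags a hit and inhibition of aggregation exceeds 20%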;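 note: compound exposure lasted 3 days before fixation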;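 for nuclei count: percent of the per-plate median nuclei count of sample wells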); settings: exon1htt(103Q)mCFP cell line, aggregate imaging, at 2 µM; inhibition of aggregation: stronger effect = higher value; nuclei count: measured here: cell count, toxicity
[3] = inhibitors of E-selectin induction by TNFa, primary screen, imaging, HUVEC, immunofluorescence, MLSMR starter and 10KST1 sets (AID 487;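 active = visually confirmed hit in the image check and inhibition above 20%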;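 for inhibition: signal is fraction of cell area covered by stained E-selectin grains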;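 for nuclei count: 100% = median nuclei count of all wells on the same plate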); settings: HUVEC TNFalpha-induced E-selectin immunofluorescence imaging, at 2 µM; inhibition: stronger effect = higher value; nuclei count: measured here: cell number, toxicity
[4] = molecular target: Voltage-gated potassium channel subunit beta-2 (Rattus norvegicus) (UniProt P62483); experiment: KvBeta enzyme negative modulators, primary screen, biochemical, NADPH fluorescence (AID 622;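 active = fluorescence slope higher than the sample average by over 3 SD, cut at about -0.22 in these data, passing the limit was not always enough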;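 note: slope of raw intensity against log time taken from 70 to 1610 s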); settings: recombinant KvBeta, 4-cyanobenzaldehyde reduction, at 10 µM, stronger effect = higher value
Sequence of Voltage-gated potassium channel subunit beta-2 (Rattus norvegicus) (P62483 whole entry, looked up): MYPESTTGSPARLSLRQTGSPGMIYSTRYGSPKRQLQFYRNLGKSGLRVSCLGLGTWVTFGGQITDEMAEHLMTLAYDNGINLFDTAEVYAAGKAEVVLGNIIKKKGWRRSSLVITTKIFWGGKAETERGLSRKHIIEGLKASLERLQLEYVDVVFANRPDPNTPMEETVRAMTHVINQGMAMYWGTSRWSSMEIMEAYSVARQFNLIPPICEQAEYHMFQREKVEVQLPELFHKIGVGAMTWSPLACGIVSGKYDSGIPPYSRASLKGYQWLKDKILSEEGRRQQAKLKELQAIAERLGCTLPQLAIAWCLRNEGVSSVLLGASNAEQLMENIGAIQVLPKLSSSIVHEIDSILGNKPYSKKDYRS

[5] = molecular target: Voltage-gated potassium channel subunit beta-2 (Rattus norvegicus) (UniProt P62483); experiment: KvBeta positive modulators, primary screen, biochemical, NADPH fluorescence (AID 623;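 active = NADPH fluorescence slope more negative than the mean of all samples by about 3 SD, 99.7% confidence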;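 note: fluorescence intensity change per second fitted from 20 to 320 s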); settings: Recombinant KvBeta, NADPH fluorescence decrease slope, 10 min; at 10 µM; stronger effect = lower value
[6] = molecular target: Alpha-2C adrenergic receptor (Homo sapiens) (UniProt P18825); experiment: modulators of alpha2C/GIRK thallium flux, primary screen, cell-based, HEK293 alpha2C/GIRK1/2 (AID 624;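 active = fluorescence slope after compound addition differing from the mean of all screened samples at 99.7% confidence, in either direction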;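 note: slope of fluorescence ratio to pre-addition baseline per second over 15 to 24 s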); settings: thallium flux BTC fluorescence, at 10 µM, actives lie on both sides
Sequence of Alpha-2C adrenergic receptor (Homo sapiens) (P18825 whole entry, looked up): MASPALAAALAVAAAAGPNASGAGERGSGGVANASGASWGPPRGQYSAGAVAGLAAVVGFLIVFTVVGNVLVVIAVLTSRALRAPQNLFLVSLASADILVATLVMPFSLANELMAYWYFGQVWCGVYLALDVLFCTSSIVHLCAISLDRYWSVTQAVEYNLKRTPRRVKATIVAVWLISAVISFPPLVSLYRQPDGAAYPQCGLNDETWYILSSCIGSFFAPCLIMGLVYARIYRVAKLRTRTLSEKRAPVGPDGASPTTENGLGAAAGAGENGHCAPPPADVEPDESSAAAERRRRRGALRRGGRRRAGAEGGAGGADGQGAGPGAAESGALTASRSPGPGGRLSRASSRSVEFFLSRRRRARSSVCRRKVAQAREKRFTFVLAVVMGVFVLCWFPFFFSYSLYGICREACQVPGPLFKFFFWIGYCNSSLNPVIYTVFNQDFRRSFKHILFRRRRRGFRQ

[7] = inhibitors of Sendai virus-induced IRF3 signaling, primary screen, TLR/RLR signaling modifier project, cell-based, Sendai virus stimulus, luciferase, 10K MLSCN set (AID 602276); settings: HEK293 RL24 IRF3 luciferase reporter, at 10 µM, stronger effect = higher value;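 note: firefly luciferase from ISG56 promoter only with Renilla not read in this screen; 0% = Sendai virus plus DMSO and 100% = medium plus DMSO without virus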
[8] = inhibitors of poly I:C-induced TLR3 signaling, primary screen, cell-based, poly I:C stimulus, luciferase, 10K MLSCN set (AID 602277;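 active = inhibition of the reporter signal at or above 50%; inactive = inhibition below 50%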); settings: HEK293-TLR3 RL24 IRF3 luciferase reporter, at 10 µM, stronger effect = higher value

| Structure (SMILES) | cell count [1] | inhibition [1] | inhibition of aggregation [2] | nuclei count [2] | inhibition [3] | nuclei count [3] | fluorescence slope [4] | NADPH fluorescence slope [5] | slope [6] | inhibition [7] | inhibition [8] |
| --- | --- | --- | --- | --- | --- | --- | --- | --- | --- | --- | --- |
| CCOC(=O)CN1C(=O)C2(OCCCO2)c2ccccc21 | 595 | -18.5% (inactive) | 3.3% (inactive) | 115% | -39.6% (inactive) | 96.5% | -0.454 (inactive) | -0.000151 (inactive) | 0.00617 (inactive) | 1.67% (inactive) | 18.4% (inactive) |
| COc1ccccc1N1CCN(Cc2nc(N)nc(Nc3ccc(C)c(Cl)c3)n2)CC1 | 467 | -1.9% (inactive) | 17.2% (inactive) | 97.1% | -5.6% (inactive) | 100% | -0.501 (inactive) | 1e-05 (inactive) | 0.00625 (inactive) | 11.5% (inactive) | 29.6% (inactive) |
| O=C(NCC12CC3CC(C1)CC(CNC(=O)N1CCCC1)(C3)C2)N1CCCC1 | 633 | 2.2% (inactive) | 3.3% (inactive) | 92.2% | -37.7% (inactive) | 112% | -0.463 (inactive) | -6e-05 (inactive) | 0.00588 (inactive) | 19.1% (inactive) | 22.9% (inactive) |
| CC(C)COC(=O)C1C2C=CC3(CN(C(C)c4ccc(Br)cc4)C(=O)C13)O2 (stereo not drawn) | 477 | -10.8% (inactive) | 28.1% (inactive) | 78.4% | -32.2% (inactive) | 86.6% | -0.532 (inactive) | -3.6e-05 (inactive) | 0.00795 (inactive) | 11.4% (inactive) | 28.5% (inactive) |
| CCOC(=O)N1CCC(N2CC34C=CC(O3)C(C(=O)O)C4C2=O)CC1 (stereo not drawn) | 811 | 4.4% (inactive) | 14.5% (inactive) | 106% | -9.6% (inactive) | 114% | -0.552 (inactive) | 2.3e-05 (inactive) | 0.00719 (inactive) | 4.63% (inactive) | 12.4% (inactive) |
| O=C(OCCCCN1C(=O)c2ccccc2C1=O)c1n[nH]c2ccccc12 | 698 | 8.6% (inactive) | 12.4% (inactive) | 97% | -164% (inactive) | 155% | -0.543 (inactive) | -5.2e-05 (inactive) | 0.00475 (inactive) | 9.32% (inactive) | -4.95% (inactive) |
| Cc1sc(NC(=O)CSc2nc(N)n(CC(=O)c3ccccc3)n2)c(C#N)c1C | 403 | -0.8% (inactive) | -21.4% (inactive) | 111% | -61.6% (inactive) | 111% | -0.612 (inactive) | -2.1e-05 (inactive) | 0.00622 (inactive) | -14.5% (inactive) | -21.2% (inactive) |
| CCOc1ccccc1NC(=O)CCN1CCN(S(=O)(=O)c2ccc(Br)cc2)CC1 | 572 | -12.3% (inactive) | -10.2% (inactive) | 117% | -67.4% (inactive) | 65.1% | -0.526 (inactive) | -5.3e-05 (inactive) | 0.00415 (inactive) | 12.6% (inactive) | 21.5% (inactive) |
| COc1cccc(-c2nnc(NC(=O)Cc3cccs3)s2)c1 | 710 | -5% (inactive) | 22% (inactive) | 79.8% | 1.2% (inactive) | 92% | -0.452 (inactive) | -3e-05 (inactive) | 0.00526 (inactive) | 2.67% (inactive) | -7.11% (inactive) |
| CCN(CC)CCNC(=O)c1ccc(CS(=O)(=O)c2ccc(Br)cc2)o1 | 655 | 11.2% (inactive) | -11.8% (inactive) | 103% | 21.7% (inactive) | 117% | -0.611 (inactive) | -3.9e-05 (inactive) | 0.00568 (inactive) | 7.79% (inactive) | 25.7% (inactive) |
| Fc1cccc2sc(N3CCOCC3)nc12 | 255 | -8.3% (inactive) | 16.8% (inactive) | 68.5% | 6.6% (inactive) | 51.7% | -0.387 (inactive) | -3.9e-05 (inactive) | 0.00353 (inactive) | -10.5% (inactive) | -45.8% (inactive) |
| COCCNC(=O)CN1C(=O)CSc2ncccc21 | 673 | -6.7% (inactive) | -43.1% (inactive) | 115% | -62.1% (inactive) | 117% | -0.413 (inactive) | -1.6e-05 (inactive) | 0.00576 (inactive) | 11.1% (inactive) | 28.9% (inactive) |
| c1ccc(CCNc2ccc3nncn3n2)cc1 | 593 | 5.8% (inactive) | -3.1% (inactive) | 106% | -9.2% (inactive) | 121% | -0.501 (inactive) | -2.4e-05 (inactive) | 0.00573 (inactive) | 6.01% (inactive) | 12.8% (inactive) |
